Results from the supplement of paper PMC10849652.
Targets with a hit are over-represented here; the source holds about 8,800 in all. About 0.5% of all pairs of compound and target were hits. Unmarked numbers belong to inactive results.

Legend:
Test in all cases: log2 fold change, soluble protein after heating vs DMSO (PISA); higher = thermal stabilisation; K562 lysate, 10 uM; active = over 0.2 and 3.5 SD of the protein, either way, in both replicates (recomputed)
erlotinib = compound: C#Cc1cccc(Nc2ncnc3cc(OCCOC)c(OCCOC)cc23)c1 [erlotinib]
How it was run: (§1)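 Values give the log-two fold change in thermal stability against solvent controls, from duplicates. Crude K562 extract at 1 mg/mL protein, made by dounce homogenisation in PBS pH 7.4 with 1 mM MgCl2, was treated with 10 μM compound for 30 min. After 3 min heating across 48°C-58°C, aliquots were pooled, adjusted to 0.5% NP-40 at 4°C and centrifuged at 21,000xg for 90 min. The supernatant was measured by TMTpro 16plex LC-MS/MS with channel sums equalised.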

[1] = compound: C/C(=N\NC(=O)C1=CC(=CC=C1)S(=O)(=O)N2CCOCC2)/C3=C(C=CC(=C3)Cl)O
How it was run: as §1

[2] = compound: C1=CC(=CC=C1C2=NC3=C(N2)C=C(C=C3)C(=O)N)OC4=CC=C(C=C4)Cl
How it was run: as §1

[3] = compound: C1=CC2=C(C=CC(=C2)/C=C\3/C(=O)NC(=NCC4=CC=CS4)S3)N=C1
How it was run: as §1

[4] = compound: C1=CC2=NC=CN=C2C=C1/C=C/3\C(=O)NC(=O)S3
How it was run: as §1

[5] = compound: C1=CC=C(C=C1)C2=NC(=C(N2)C3=CC=NC=C3)C4=CC(=C(C=C4)Cl)O
How it was run: as §1

[6] = compound: C1=CC=C2C(=C1)C3=NNC4=CC=CC(=C43)C2=O
How it was run: as §1

[7] = compound: C1CCN(C1)C(=O)NC2=CC=CC(=C2)NC3=NC=C(C(=N3)NCCC4=CN=CN4)Br
How it was run: as §1

[8] = compound: C1CN(CCC1(CC2=CC=C(C=C2)Cl)N)C3=NC=NC4=C3C=CN4
How it was run: as §1

IRAK-1-4 Inhibitor I = compound: C1COCCN1CCN2C3=CC=CC=C3N=C2NC(=O)C4=CC(=CC=C4)[N+](=O)[O-] [IRAK-1-4 Inhibitor I]
How it was run: as §1

ibrutinib = compound: C=CC(=O)N1CCC[C@@H](n2nc(-c3ccc(Oc4ccccc4)cc3)c3c(N)ncnc32)C1 [ibrutinib]
How it was run: as §1

[9] = compound: CC(=O)c1cnc2ccc(-c3cc(Cl)c(O)c(Cl)c3)nc2c1N[C@H]1CC[C@H](CN(C)C)CC1
How it was run: as §1

ralimetinib = compound: CC(C)(C)Cn1c(N)nc2ccc(-c3[nH]c(C(C)(C)C)nc3-c3ccc(F)cc3)nc21 [ralimetinib]
How it was run: as §1

[10] = compound: CC(C)(O)CC(=O)NCCn1ccc2ncnc(Nc3ccc(Oc4cccc(C(F)(F)F)c4)c(Cl)c3)c21
How it was run: as §1

[11] = compound: CC(C)C1=C2N=C(C=C(N2N=C1)NCC3=CC=CC=C3)NCCCCCCN
How it was run: as §1

[12] = compound: CC1=C(C(CC(=O)N1)C2=CC=C(C=C2)C(F)(F)F)C(=O)NC3=C(C=C4C(=C3)C=NN4)F
How it was run: as §1

[13] = compound: CC1=C(C2=C(C=C1)C(=O)C3=CC=CC=C3N2CCCN)C
How it was run: as §1

[14] = compound: CC1=C(C=C(C=C1)NC(=O)C2=CC(=CC=C2)C(C)(C)C#N)NC3=CC4=C(C=C3)N=CN(C4=O)C
How it was run: as §1

[15] = compound: CC1=C(C=C(C=C1)NC(=O)C2=CC(=CC=C2)N(C)C)NC(=O)C3=CC=C(C=C3)O
How it was run: as §1

[16] = compound: CC1=CC=C(C=C1)SC2=C3C=C(SC3=CN=C2)C(=O)N
How it was run: as §1

Chain of UniProt P24863 (P24863 whole entry, looked up): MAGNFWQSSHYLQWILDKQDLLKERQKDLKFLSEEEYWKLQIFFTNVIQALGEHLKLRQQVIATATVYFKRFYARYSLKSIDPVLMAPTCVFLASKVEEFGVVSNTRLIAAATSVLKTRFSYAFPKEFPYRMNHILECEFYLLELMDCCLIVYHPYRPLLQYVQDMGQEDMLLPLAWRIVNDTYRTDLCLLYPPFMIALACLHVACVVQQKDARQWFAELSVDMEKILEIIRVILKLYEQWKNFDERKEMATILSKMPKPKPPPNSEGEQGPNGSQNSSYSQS
Chain of UniProt O95319 (O95319 whole entry, looked up): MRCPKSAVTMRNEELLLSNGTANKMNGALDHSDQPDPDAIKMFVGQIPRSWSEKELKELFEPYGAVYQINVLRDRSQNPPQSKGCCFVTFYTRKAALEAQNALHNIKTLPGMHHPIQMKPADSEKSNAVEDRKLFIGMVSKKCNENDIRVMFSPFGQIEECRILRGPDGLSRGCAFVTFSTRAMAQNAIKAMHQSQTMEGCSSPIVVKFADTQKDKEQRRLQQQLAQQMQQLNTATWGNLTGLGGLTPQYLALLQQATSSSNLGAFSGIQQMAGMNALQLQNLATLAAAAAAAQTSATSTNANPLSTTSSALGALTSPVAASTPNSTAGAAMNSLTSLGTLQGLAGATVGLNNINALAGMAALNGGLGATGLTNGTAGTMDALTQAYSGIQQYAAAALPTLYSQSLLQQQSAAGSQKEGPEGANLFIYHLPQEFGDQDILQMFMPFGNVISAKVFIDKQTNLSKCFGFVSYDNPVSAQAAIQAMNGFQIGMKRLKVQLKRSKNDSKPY
Chain of UniProt P49589 (P49589 whole entry, looked up): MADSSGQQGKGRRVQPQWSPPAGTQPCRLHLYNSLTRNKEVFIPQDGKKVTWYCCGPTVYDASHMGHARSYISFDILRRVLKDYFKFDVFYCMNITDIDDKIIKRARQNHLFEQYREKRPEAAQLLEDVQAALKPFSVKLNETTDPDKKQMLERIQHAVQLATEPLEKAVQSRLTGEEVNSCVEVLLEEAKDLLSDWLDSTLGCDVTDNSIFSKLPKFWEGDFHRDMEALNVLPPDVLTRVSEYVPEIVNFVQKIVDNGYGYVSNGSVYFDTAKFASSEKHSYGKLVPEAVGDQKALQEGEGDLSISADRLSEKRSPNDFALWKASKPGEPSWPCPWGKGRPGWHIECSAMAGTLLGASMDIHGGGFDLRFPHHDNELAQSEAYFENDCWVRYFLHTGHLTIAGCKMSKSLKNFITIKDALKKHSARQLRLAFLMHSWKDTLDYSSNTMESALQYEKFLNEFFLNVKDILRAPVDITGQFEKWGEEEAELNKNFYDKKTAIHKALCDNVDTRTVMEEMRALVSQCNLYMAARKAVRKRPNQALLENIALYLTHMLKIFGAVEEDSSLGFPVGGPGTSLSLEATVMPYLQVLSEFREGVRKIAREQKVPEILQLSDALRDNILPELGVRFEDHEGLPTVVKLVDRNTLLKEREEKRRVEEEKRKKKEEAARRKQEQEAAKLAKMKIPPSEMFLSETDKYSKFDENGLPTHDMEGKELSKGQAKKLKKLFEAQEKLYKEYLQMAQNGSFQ
Chain of UniProt Q13555 (Q13555 whole entry, looked up): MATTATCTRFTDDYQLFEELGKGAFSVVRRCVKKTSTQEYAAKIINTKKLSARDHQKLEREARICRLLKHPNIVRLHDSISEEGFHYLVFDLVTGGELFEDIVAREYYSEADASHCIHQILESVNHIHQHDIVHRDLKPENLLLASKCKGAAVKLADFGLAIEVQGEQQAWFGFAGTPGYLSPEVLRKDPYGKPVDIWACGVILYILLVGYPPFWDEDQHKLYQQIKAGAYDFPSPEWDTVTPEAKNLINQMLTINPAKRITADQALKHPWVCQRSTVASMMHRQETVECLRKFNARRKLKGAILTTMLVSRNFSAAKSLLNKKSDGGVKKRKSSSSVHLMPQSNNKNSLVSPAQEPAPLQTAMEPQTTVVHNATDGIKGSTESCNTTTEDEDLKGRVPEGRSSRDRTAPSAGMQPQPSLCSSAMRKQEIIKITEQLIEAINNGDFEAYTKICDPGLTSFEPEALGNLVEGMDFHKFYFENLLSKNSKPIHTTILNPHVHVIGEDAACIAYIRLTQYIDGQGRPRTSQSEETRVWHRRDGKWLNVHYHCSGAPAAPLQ
Chain of UniProt Q96JB5 (Q96JB5 whole entry, looked up): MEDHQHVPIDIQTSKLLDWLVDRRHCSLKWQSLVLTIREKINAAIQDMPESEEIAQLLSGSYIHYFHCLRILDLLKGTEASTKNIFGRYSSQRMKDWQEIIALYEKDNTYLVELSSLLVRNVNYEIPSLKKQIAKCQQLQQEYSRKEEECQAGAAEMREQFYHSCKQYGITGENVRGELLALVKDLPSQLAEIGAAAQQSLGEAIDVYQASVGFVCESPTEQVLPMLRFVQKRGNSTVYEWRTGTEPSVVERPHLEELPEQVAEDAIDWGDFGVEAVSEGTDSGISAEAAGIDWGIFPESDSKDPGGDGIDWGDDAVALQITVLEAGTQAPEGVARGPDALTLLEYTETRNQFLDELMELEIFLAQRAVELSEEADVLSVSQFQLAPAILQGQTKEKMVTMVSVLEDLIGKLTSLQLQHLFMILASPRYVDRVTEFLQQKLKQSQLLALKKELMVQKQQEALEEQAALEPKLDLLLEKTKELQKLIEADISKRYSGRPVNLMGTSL
Chain of UniProt P55212 (P55212 whole entry, looked up): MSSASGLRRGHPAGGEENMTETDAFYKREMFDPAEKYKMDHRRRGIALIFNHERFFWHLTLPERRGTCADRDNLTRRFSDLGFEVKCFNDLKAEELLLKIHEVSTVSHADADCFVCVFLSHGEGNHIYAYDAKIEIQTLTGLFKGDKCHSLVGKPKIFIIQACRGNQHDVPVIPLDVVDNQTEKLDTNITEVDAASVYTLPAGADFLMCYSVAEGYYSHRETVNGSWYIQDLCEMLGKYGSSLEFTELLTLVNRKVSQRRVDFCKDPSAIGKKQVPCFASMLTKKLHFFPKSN
Chain of UniProt P49918 (P49918 whole entry, looked up): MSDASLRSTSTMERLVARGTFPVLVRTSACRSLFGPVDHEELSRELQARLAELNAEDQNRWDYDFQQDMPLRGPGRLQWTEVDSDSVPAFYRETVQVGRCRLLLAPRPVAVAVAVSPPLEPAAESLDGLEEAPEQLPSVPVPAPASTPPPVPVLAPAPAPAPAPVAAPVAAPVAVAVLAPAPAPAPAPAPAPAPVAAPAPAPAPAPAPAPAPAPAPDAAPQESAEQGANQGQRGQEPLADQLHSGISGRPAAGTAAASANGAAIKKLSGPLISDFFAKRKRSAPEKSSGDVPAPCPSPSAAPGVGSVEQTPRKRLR
Chain of UniProt Q9UL45 (Q9UL45 whole entry, looked up): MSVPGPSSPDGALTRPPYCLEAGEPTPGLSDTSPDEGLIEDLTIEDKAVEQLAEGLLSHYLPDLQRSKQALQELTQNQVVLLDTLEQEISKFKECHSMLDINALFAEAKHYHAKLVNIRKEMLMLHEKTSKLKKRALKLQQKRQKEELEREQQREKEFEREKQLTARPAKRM
Chain of UniProt Q86WR0 (Q86WR0 whole entry, looked up): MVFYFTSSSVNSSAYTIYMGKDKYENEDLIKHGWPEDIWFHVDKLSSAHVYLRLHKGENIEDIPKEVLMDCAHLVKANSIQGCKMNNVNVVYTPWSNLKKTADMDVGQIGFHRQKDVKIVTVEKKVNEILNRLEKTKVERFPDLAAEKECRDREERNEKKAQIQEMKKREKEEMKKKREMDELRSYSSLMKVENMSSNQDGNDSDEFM
Chain of UniProt Q9Y2V0 (Q9Y2V0 whole entry, looked up): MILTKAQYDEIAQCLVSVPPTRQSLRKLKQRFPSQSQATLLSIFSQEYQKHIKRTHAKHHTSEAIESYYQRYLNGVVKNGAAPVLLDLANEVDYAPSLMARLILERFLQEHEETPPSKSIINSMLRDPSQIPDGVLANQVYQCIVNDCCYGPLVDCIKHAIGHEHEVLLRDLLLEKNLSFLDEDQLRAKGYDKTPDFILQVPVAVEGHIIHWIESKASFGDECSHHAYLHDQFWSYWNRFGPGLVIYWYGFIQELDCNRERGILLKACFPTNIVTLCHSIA
Chain of UniProt P40227 (P40227 whole entry, looked up): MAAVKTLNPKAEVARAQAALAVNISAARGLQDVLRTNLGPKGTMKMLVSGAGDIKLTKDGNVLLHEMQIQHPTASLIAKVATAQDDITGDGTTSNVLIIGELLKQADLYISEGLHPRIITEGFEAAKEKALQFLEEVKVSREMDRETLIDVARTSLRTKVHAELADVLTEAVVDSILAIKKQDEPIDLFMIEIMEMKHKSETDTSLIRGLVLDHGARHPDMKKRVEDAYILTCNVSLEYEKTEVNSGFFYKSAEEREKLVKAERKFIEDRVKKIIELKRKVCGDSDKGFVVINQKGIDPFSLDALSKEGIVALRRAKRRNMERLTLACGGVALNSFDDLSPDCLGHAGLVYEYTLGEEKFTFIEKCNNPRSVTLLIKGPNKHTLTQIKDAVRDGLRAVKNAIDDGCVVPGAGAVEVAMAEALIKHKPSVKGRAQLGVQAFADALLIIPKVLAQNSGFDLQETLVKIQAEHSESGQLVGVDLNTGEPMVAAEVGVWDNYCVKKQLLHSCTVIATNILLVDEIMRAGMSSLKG
Chain of UniProt O95260 (O95260 whole entry, looked up): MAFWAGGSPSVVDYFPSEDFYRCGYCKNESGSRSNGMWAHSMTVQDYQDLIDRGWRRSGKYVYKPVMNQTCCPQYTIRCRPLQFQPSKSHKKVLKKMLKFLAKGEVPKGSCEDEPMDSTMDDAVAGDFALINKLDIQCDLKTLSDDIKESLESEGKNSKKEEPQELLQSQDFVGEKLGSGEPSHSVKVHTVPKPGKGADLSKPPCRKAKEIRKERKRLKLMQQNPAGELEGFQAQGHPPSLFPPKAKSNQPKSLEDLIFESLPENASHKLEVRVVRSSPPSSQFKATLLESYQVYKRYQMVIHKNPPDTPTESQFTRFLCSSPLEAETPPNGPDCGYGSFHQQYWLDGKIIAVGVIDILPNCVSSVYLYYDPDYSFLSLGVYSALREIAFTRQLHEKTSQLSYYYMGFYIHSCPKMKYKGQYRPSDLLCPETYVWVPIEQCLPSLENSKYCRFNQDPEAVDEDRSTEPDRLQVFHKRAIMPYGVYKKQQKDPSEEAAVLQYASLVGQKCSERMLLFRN

| Target | log2 fold change (erlotinib) | log2 fold change [1] | log2 fold change [2] | log2 fold change [3] | log2 fold change [4] | log2 fold change [5] | log2 fold change [6] | log2 fold change [7] | log2 fold change [8] | log2 fold change (IRAK-1-4 Inhibitor I) | log2 fold change (ibrutinib) | log2 fold change [9] | log2 fold change (ralimetinib) | log2 fold change [10] | log2 fold change [11] | log2 fold change [12] | log2 fold change [13] | log2 fold change [14] | log2 fold change [15] | log2 fold change [16] |
| --- | --- | --- | --- | --- | --- | --- | --- | --- | --- | --- | --- | --- | --- | --- | --- | --- | --- | --- | --- | --- |
| BLOC1S6 (UniProt Q9UL45) | -0.008 | 0.007 | 0.029 | 0.027 | 0.001 | 0.002 | -0.004 | 0.093 | -0.01 | -0.031 | 0.156 | -0.07 | 0.015 | 0.061 | -0.029 | 0.014 | -0.033 | -0.001 | -0.017 | 0.012 |
| CARS isoform 3 (UniProt P49589) | 0.008 | -0.029 | 0.018 | -0.018 | -0.006 | 0.022 | -0.032 | -0.024 | 0.015 | 0.001 | -0.012 | 0.015 | -0.016 | 0.033 | -0.016 | -0.001 | 0.015 | -0.032 | 0.009 | 0.016 |
| BCKDK (UniProt O14874) | -0.041 | -0.168 | -0.007 | 0.062 | -0.007 | -0.053 | 0.01 | -0.041 | 0.045 | -0.097 | 0.048 | 0.049 | 0.137 | -0.017 | -0.001 | -0.048 | 0.004 | -0.088 | 0.067 | 0.059 |
| CDKN1C (UniProt P49918) | -0.021 | 0.34 | -0.015 | -0.159 | 0.065 | -0.032 | -0.461 (active) | 0.053 | 0.009 | 0.069 | 0.002 | -0.001 | 0.055 | -0.045 | 0.077 | 0.017 | 0.006 | -0.032 | 0.023 | 0.005 |
| C15orf41 (UniProt Q9Y2V0) | 0.008 | 0.073 | 0.032 | 0.112 | -0.097 | 0.014 | -0.04 | -0.028 | -0.076 | -0.012 | -0.028 | -0.013 | -0.018 | -0.029 | 0.063 | 0.006 | 0.045 | 0.023 | 0.13 | -0.106 |
| CDK5RAP3 isoform 4 (UniProt Q96JB5) | 0.009 | -0.068 | -0.011 | -0.018 | 0.031 | -0.002 | -0.014 | -0.016 | 0.016 | 0.022 | -0.01 | -0.001 | -0.022 | -0.022 | -0.016 | 0.004 | 0.013 | 0.025 | 0.017 | 0.014 |
| CCT6A (UniProt P40227) | -0.016 | -0.043 | 0.002 | 0.001 | -0.008 | 0.001 | 0.019 | 0.008 | -0.022 | -0.023 | 0.017 | -0.005 | -0.007 | 0.022 | -0.013 | -0.014 | 0.003 | -0.016 | -0.014 | 0.018 |
| CAMK2G isoform 8 (UniProt Q13555) | 0.009 | -0.193 | 0.027 | -0.094 | 0.018 | -0.027 | 0.116 | 0.026 | 0.044 | 0.036 | 0.036 | 0.173 | -0.022 | 0.009 | -0.001 | -0.019 | 0.073 | -0.03 | 0.05 | -0.027 |
| ATE1 isoform 2 (UniProt O95260) | -0.022 | -0.01 | 0.002 | -0.063 | 0.027 | 0.007 | 0.021 | 0.054 | 0.013 | -0.038 | 0.056 | 0.001 | -0.006 | 0.063 | -0.016 | 0.048 | -0.001 | -0.04 | -0.004 | 0.011 |
| CASP6 (UniProt P55212) | -0.006 | 0.031 | -0.006 | -0.004 | 0.006 | 0 | -0.005 | 0.012 | 0.017 | 0.015 | -0.029 | 0.034 | 0.074 | 0.011 | -0.042 | -0.012 | 0.005 | -0.003 | -0.02 | -0.008 |
| CCNYL1 (UniProt Q8N7R7) | 0.026 | -0.101 | 0.084 | 0.06 | -0.04 | -0.042 | -0.002 | -0.051 | 0.049 | 0.026 | 0.047 | 0.007 | 0.019 | -0.032 | 0.012 | 0.027 | -0.023 | 0.028 | -0.027 | -0.006 |
| CCDC32 isoform 2 (UniProt Q9BV29) | -0.021 | 0.031 | -0.027 | 0 | -0.014 | -0.003 | 0.007 | 0.048 | 0.049 | 0.057 | 0.276 (active) | 0.026 | -0.005 | 0 | 0.047 | -0.017 | -0.03 | 0.051 | 0.028 | 0.03 |
| CCNC (UniProt P24863) | 0.081 | -0.158 | -0.078 | -0.102 | 0.127 | -0.045 | 0.163 | -0.087 | -0.049 | -0.008 | -0.04 | 0.087 | 0.026 | 0.011 | 0.02 | -0.05 | 0.034 | 0.061 | 0.016 | 0.184 |
| CELF2 isoform 3 (UniProt O95319) | -0.111 | -0.041 | -0.041 | -0.004 | -0.024 | 0.007 | -0.012 | -0.053 | 0.041 | -0.029 | -0.016 | 0.062 | -0.019 | -0.015 | 0.001 | 0.025 | 0.01 | -0.413 (active) | 0.018 | 0.014 |
| CHAF1A (UniProt Q13111) | -0.017 | -0.089 | -0.005 | -0.004 | -0.005 | 0.009 | -0.008 | -0.025 | 0.036 | -0.011 | 0.026 | -0.017 | 0.011 | 0.018 | 0.032 | 0.049 | -0.043 | 0.001 | 0.001 | 0.012 |
| CCDC25 (UniProt Q86WR0) | -0.012 | 0.031 | 0.031 | 0.012 | 0.019 | 0.015 | 0.007 | -0.006 | 0 | -0.024 | 0.023 | -0.006 | -0.018 | -0.013 | 0.017 | -0.042 | -0.022 | 0.03 | -0.002 | 0 |
